Experimental data: PubChem BioAssay (NCATS)
Values joined by “and” are separate entries in the source; they are usually repeats but may differ in a detail not shown here. Equal entries are not always repeated. Results filed as inconclusive are left out. Where a call stands in place of a potency, no number is given. A structure can be active in one record and inactive in another. Active and inactive are the calls of the source. The call rests on the fitted dose curve; in most records, active means well fitted inhibition curve with a large enough effect; inconclusive means small, poorly fitted or top-dose-only effect; inactive means flat fitted curve, though single readings scatter.

Assay: P-glycoprotein substrates identified in KB-8-5-11 adenocarcinoma cell line, qHTS therapeutic library screen (AID 1346987); further: nearly all actives have a fitted effect of over 65% in size
Conditions: KB-8-5-11 (P-gp overexpressing) viability, CellTiter-Glo, 72 h; series mostly up to 44.5 µM
In short: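 Luminescence from CellTiter-Glo, read 5 min after addition, quantified survival of KB-8-5-11 (P-gp-overexpressing) cells exposed to compounds for 72 h. AC50 was derived from concentration-response curves.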
Potency means the concentration at half of the fitted maximal effect.

Structure (SMILES)	Potency
COc1nn(CSP(=S)(OC)OC)c(=O)s1	inactive
O=C(N[C@@H](COc1ccc2[nH]c(=O)[nH]c2c1)c1ccccc1)c1cccn(Cc2ccc(F)c(F)c2)c1=O	inactive
O=C(Oc1ccc([N+](=O)[O-])cc1)N1CCN(Cc2cccc(Oc3ccccc3)c2)CC1	inactive
C[C@]12CC[C@H]3[C@@H](CCC4=CC(=O)CC[C@@]43C)[C@H]1CC[C@H]2OC(=O)CCC1CCCC1	inactive
CC(C)(O)C=CC(=O)[C@](C)(O)[C@H]1[C@H](O)C[C@]2(C)[C@@H]3CC=C4[C@@H](C=C(O)C(=O)C4(C)C)[C@]3(C)C(=O)C[C@@]12C	0.118 µM (active)
Clc1ccccc1C(c1ccccc1)(c1ccccc1)n1cccn1	inactive
CC(C)[C@]12O[C@@H]1[C@@H]1O[C@]13[C@]1(O[C@H]1C[C@@H]1C4=C(CC[C@@]13C)C(=O)OC4)[C@H]2O	0.001 µM (active)
c1cc2c(cc1[C@H]1OC[C@H]3[C@H]1CO[C@H]3c1ccc3c(c1)OCO3)OCO2	inactive
CC=C(C)C(=O)O[C@H]1C(C)=C2[C@@H]3OC(=O)[C@@](C)(O)[C@@]3(O)[C@@H](OC(=O)CCC)C[C@](C)(OC(C)=O)[C@@H]2[C@@H]1OC(=O)CCCCCCC	1.87 µM (active)
COc1ccc(CC2NCCc3cc(OC)c(OC)cc32)cc1OC (centres undefined)	inactive
C[C@@H]1CC[C@@]2(OC1)O[C@H]1C[C@H]3[C@@H]4CC=C5C[C@@H](O[C@@H]6O[C@H](CO)[C@@H](O[C@@H]7O[C@@H](C)[C@H](O)[C@@H](O)[C@@H]7O)[C@H](O)[C@@H]6O[C@@H]6O[C@@H](C)[C@H](O)[C@@H](O)[C@@H]6O)CC[C@]5(C)[C@@H]4CC[C@]3(C)[C@@H]1[C@H]2C	18.7 µM (active)
CC(N[C@H]1C[C@H]1c1ccccc1)c1ccc2c(c1)OCCO2 (some centres undefined)	inactive
CC(=O)O[C@@]12CO[C@H]1C[C@H](O)[C@@]1(C)C(=O)[C@H](O)C3=C(C)[C@@H](O)C[C@@](O)([C@@H](OC(=O)c4ccccc4)[C@@H]21)C3(C)C	7.43 µM (active)
O=[N+]([O-])c1c(Cl)c(Cl)cc(Cl)c1Cl	inactive
COc1ccc(N(C(=O)Oc2c(C)cccc2C)c2ccnc(Nc3ccc(N4CCN(C)CC4)cc3)n2)c(OC)c1	inactive and 20.6 µM (active)
O=C(Nc1ccncc1)C(=O)c1cn(Cc2ccc(Cl)cc2)c2ccccc12	0.0332 µM (active)
CC[N+]1(CCOC(=O)C(O)(c2ccccc2)c2ccccc2)CCCCC1	inactive
CC(=Cc1csc(C)n1)[C@@H]1C[C@H]2O[C@]2(C)CCC[C@H](C)[C@@H](O)[C@@H](C)C(=O)C(C)(C)[C@@H](O)CC(=O)O1	0.001 µM (active)
CCOC(=O)Nc1ccc(NCc2ccc(F)cc2)cc1N	inactive
COc1ccc2c(c1)[C@]13CCCCC1C(C2)N(C)CC3 (some centres undefined)	inactive

Structure (SMILES)	Potency
Nc1ccc(N=Nc2ccccc2)cc1	inactive
CCCCCCCCCC(CC)c1ccc(S(=O)(=O)O)cc1 (centres undefined)	inactive
c1cc2ccc3cccc4ccc(c1)c2c34	inactive
CO/C=C(/C(=O)OC)c1ccccc1Oc1cc(Oc2ccccc2C#N)ncn1	3.16 µM (active)
C[C@@]12OC(=O)[C@]1([C@@H](O)[C@@H]1C=CCCC1)NC(=O)[C@H]2CCCl	0.148 µM (active)
N#C[C@H](O[C@@H]1O[C@H](CO[C@@H]2O[C@H](CO)[C@H](O)[C@H](O)[C@H]2O)[C@H](O)[C@H](O)[C@H]1O)c1ccccc1	20.9 µM (active)
CC[C@@H]1[C@@H](C)O[C@@](O)([C@@H](C)[C@H](O)[C@H](C)[C@H]2OC(=O)C=CC=C[C@@H](C)[C@@H]([C@@H](C)[C@@H](O)[C@H](C)[C@@]3(O)C[C@H](O[C@H]4C[C@H](O)[C@H](O)[C@H](C)O4)[C@H](CC)[C@@H](C)O3)OC(=O)C=CC=C[C@@H]2C)C[C@H]1O[C@H]1C[C@H](O)[C@H](O)[C@H](C)O1	3.32 µM (active)
CC(C)[C@H]1C(=O)N[C@H](CO)Cc2c[nH]c3cccc(c23)N1C	inactive
O=[N+]([O-])c1cc([N+](=O)[O-])c2ccccc2c1	inactive
Oc1ccc2c3c1O[C@H]1[C@@H](O)C=C[C@H]4[C@@H](C2)NCC[C@@]341	inactive
C/C=C(/C)C(=O)O[C@H]1C(C)=C2[C@H]([C@@H]1OC(=O)CCCCCCC)[C@@](C)(OC(C)=O)C[C@H](OC(=O)CCC)[C@@]1(O)[C@H]2OC(=O)[C@@]1(C)O	2.06 µM (active)
N=c1c2c(-c3ccccc3)c(-c3ccccc3)n(Cc3ccccc3)c2ncn1C1CCC(O)CC1 (centres undefined)	0.935 µM (active)
CCOC(=O)c1c(C(C#N)=CN)c2ccc(Cl)c(Cl)c2n1C	inactive
COc1cc([C@@H]2c3cc4c(cc3[C@@H](O)C3COC(=O)C32)OCO4)cc(OC)c1O (some centres undefined)	0.118 µM (active)
O=S(=O)(CC1CS1)c1ccc(Oc2ccccc2)cc1 (centres undefined)	inactive
CC1=C(O)C(=O)C=C2C1=CC=C1[C@@]2(C)CC[C@@]2(C)[C@@H]3C[C@](C)(C(=O)O)CC[C@]3(C)CC[C@]12C	2.96 µM (active)
CN(C)NC(=O)CCC(=O)O	inactive
O=S(=O)(F)Cc1ccccc1	inactive
CS(=O)(=O)c1ccc(C(=O)C2C(=O)CCCC2=O)c([N+](=O)[O-])c1	inactive
